APEX1 inh – APE1 (human) endonuclease inhibition; recombinant APE1, TAMRA/BHQ-2 abasic DNA cleavage fluorescence; AID 2517; Potency, µM (series often up to 65.8 µM), for the others: at the highest dose activity change, negative = inhibition, actives largely listed as inhibitors; 350,000 tested, 0.35% active; P27695;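 also: potency is read from the fitted curve at half-maximal effect; plate controls were vehicle for no effect and reference inhibitor for full effect; nearly all actives have a fitted effect of over 55% in size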
Target sequence (P27695 whole entry, looked up): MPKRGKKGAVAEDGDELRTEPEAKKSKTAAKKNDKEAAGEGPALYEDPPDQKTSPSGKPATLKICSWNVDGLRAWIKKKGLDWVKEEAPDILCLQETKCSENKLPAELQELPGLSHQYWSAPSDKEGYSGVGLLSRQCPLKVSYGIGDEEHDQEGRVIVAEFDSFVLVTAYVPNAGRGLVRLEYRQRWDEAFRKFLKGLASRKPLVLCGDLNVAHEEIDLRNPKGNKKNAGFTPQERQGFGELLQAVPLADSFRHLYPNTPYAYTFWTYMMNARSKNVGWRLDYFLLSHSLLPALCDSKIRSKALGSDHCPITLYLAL
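Incision of a quenched TAMRA/BHQ-2 THF abasic-site duplex (50 nM) by 0.75 nM APE1, after 15 min compound preincubation, measured as fluorescence increase over three 60 s reads. Values normalized to buffer, DMSO and NSC13755 control wells.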
PI5P4K alpha inh – PI5P4K alpha (human) kinase inhibition | max response, % | PI5P4Kalpha enzyme, ADP-Glo luminescence, 60 min; stronger effect = lower value | P48426 | AID 652105 | 330,000 tested, 1.2% active; active = max response of -50% or lower; inconclusive = between -30% and -50%; inactive = -30% or higher; also: value at the top dose of about 77 µM
Target sequence (P48426 whole entry, looked up): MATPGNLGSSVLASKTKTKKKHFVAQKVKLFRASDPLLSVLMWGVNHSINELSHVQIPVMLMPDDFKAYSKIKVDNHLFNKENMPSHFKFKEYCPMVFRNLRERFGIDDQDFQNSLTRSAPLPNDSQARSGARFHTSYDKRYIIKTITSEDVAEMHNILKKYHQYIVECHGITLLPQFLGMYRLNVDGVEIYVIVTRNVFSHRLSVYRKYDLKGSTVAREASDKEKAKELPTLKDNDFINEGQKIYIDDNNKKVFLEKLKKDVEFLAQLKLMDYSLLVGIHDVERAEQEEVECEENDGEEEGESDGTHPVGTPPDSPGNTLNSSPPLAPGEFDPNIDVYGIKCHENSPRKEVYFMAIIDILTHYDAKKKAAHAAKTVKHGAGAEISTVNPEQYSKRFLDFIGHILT
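Reactions run in 0.038 M HEPES pH 7.4, 0.28 mM EGTA, 0.1% CHAPS and 5% DMSO, with PI5P4Kalpha, substrate, compound and 5 microM ATP final, one hour at room temperature. Readout is ADP-Glo luminescence.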
WRN helicase inh – WRN helicase (human) inhibition. Q14191. WRN helicase unwinding, fluorescent forked duplex, kinetic. Potency, µM (titrated, usually from 114 µM), for the others: at the top dose activity change, negative = inhibition, most hits filed as inhibitors. 360,000 tested, 0.46% active; also: potency is read from the fitted curve at half-maximal effect; nearly all actives have a fitted effect of over 55% in size
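Fluorescence dequenching readout, ex 525 nm/em 598 nm, kinetic mode: forked duplex DNA (100 nM final) with adjacent fluorophore and quencher unwound by WRN (20 nM final) with 2 mM ATP. Compound preincubation 15 min, room temperature.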
FEN1 inhibitor – blocks human flap endonuclease 1; Recombinant FEN1 flap cleavage, fluorescence, 15 min; AID 588795; Potency, µM (highest dose often 114 µM), for the others: top-dose activity change, negative = inhibition, usual class: inhibitors; 390,000 tested, 0.35% active; P39748; also: potency is read from the fitted curve at half-maximal effect; nearly all actives have a fitted effect of over 65% in size
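In this screen, 50 nM flap DNA substrate was added to 10 nM FEN1 pretreated with compound for 15 min at room temperature; cleavage was followed with reads at 0 and 15 min, and Hill fitting gave concentration–response parameters.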
RECQ1 inh – inhibitors of human RECQ1 DNA helicase; P46063; 240,000 tested, 0.54% active; Potency, µM (series often up to 57.3 µM), without a hit: top-dose activity, negative = inhibition, usual class: inhibitors; RECQ1 DNA unwinding, red fluorescence kinetic read;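 also: potency is read from the fitted curve at half-maximal effect; plate controls were vehicle for no effect and no enzyme for full effect; nearly all actives have a fitted effect of over 30% in size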
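RECQ1T1 50 nM; forked duplex (20 bp + 30-nt ss tails) 200 nM, ATP 2 mM final; pH 8.0, 2 mM MgCl2, 2.5 ug/ml poly(dI-dC); 15 min compound preincubation; discontinuous kinetic read over 2 h at RT.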
BLM inh – blocks DNA unwinding by human BLM helicase; P54132; recombinant BLM DNA unwinding, fluorescence dequenching; Potency, µM (series often up to 56.1 µM), for inactives: top-dose activity change, negative = inhibition, usual class: inhibitors; 350,000 tested, 0.2% active; AID 2528;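 also: potency is read from the fitted curve at half-maximal effect; plate controls were vehicle for no effect and no enzyme for full effect; nearly all actives have a fitted effect of over 35% in size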
ADP-Glo interf – ADP-Glo luciferase interference, PI5P4K counter-screen | shares compounds with PI5P4K alpha inh | ADP-Glo detection counter-screen, luciferase luminescence, no enzyme | Potency, µM (doses to about 76.9 µM), for inactives: at the top dose activity change, negative = inhibition, actives largely listed as inhibitors | 1,100 tested, under 10 active | AID 743285
Numbers without * were called inactive; i = inactive; ? = inconclusive; . = not tested or not shown; [ ] = remark or other dose. Sampled rows, rich in hits. Any-hit rate of the full collection: about 1.5%. Unless noted, calls follow the shape of the dose curve; as a rule, active = well fitted curve in the direction sought with a large enough effect; inconclusive = small, poorly fitted or top-dose-only effect, or another doubt; inactive = no such curve, though single readings can be large; an effect the other way counts as inactive or inconclusive. Unless noted, % is scaled to controls: 0 for no effect and ±100 for the full control effect.

SMILES | APEX1 inh | PI5P4K alpha inh | WRN helicase inh | FEN1 inhibitor | RECQ1 inh | BLM inh | ADP-Glo interf
O=C(COc1cccc2ccccc12)Nc1ccc(Cl)cc1C(=O)O | 17.4% | -54.1* | -14.9% | -17.2% | . | -0.5% | -0.7%
O=c1c(OC2OC(CO)C(O)C(O)C2O)c(-c2ccc(O)c(O)c2)oc2cc(O)cc(O)c12 (configuration not stated) | ? | -4.0 | -4.1%[11.6 µM] | ? | -16.3% | -1.8% | .
Cc1ccc(NC(=O)N2CC3CCCN3c3ccccc32)c(C)c1 (configuration not stated) | . | . | . | -3.0% | . | -7.2% | .
O=C1CCC(C(=O)Nc2ccc([N+](=O)[O-])cc2)N1 (configuration not stated) | 16.6% | -54.4* | ? | 3.7% | . | . | -4.9%
c1ccc(CCNc2ncnc3nc[nH]c23)cc1 | -0.4% | ? | -14.3% | -0.2% | 1.1% | 0.1% | .
c1ccc2c(CCNc3ncnc4nc[nH]c34)c[nH]c2c1 | 0.0% | . | -3.7% | -13.9% | 10.1% | -2.0% | -1.9%
CS(=O)(=O)c1ccc2nc(NC(=O)c3ccc(NS(=O)(=O)c4cccc([N+](=O)[O-])c4)cc3)sc2c1 | -2.8% | -56.8* | -5.2% | -9.1% | i | -10.2% | -6.7%
Cc1cc(C)c(C)c(S(=O)(=O)N[C@@H](C)C(=O)OCc2cc(=O)n3cc(Br)ccc3n2)c1C | -1.8% | -52.3* | -5.3%[11.6 µM] | 6.2% | 24.0% | -25.3% | -2.3%
COc1cc(/C=N/NC(=O)c2ccc(=O)[nH]n2)ccc1O | 3.6% | -4.1 | -21.1% | -8.3% | -12.2% | -5.3% | .
COc1ccc(-c2csc(NC(=O)c3ccccc3F)c2C(=O)O)cc1 | -9.5% | -51.3* | -13.0% | 3.0% | . | -2.0% | -0.3%
O=C(Nc1ccc(N2CCOCC2)c(S(=O)(=O)Nc2ccc(Cl)cc2)c1)c1ccc(=O)[nH]n1 | -29.7% | -61.5* | -5.8%[11.6 µM] | -7.1% | . | . | -5.8%
O=C1Nc2cc(Cl)ccc2Nc2cscc21 | 0.6% | . | . | -15.9% | . | . | 2.0%
COc1ccc(C(=O)NCc2nnc(SC)n2C2CCCCC2)cc1 | -3.4% | -54.1* | -3.4% | -3.1% | -0.4% | 4.3% | 9.3%
Cc1cccc2c(C(=O)N3CCN(C(=O)c4ccco4)CC3)cc(-c3cccc(Br)c3)nc12 | 12.5% | -52.7* | ? | -9.1% | -23.3% | -22.9% | 6.7%
COc1ccc2oc(C(=O)Nc3ccc(N4CCOCC4)cc3)c(C)c2c1 | -13.9% | -68.5* | ? | -4.5% | . | . | -1.4%
O=C(N[C@@H](Cc1ccccc1)C(=O)OCc1ccccc1)c1nc[nH]c1C(=O)NC(c1ccccc1)c1ccccc1 | -1.5% | 7.2 | -12.7% | 7.7% | -22.6% | -8.3% | -1.8%
Cn1c(=O)c2[nH]c(-c3ccc(S(=O)(=O)O)cc3)nc2n(C)c1=O | -3.7% | -54.3* | 2.9% | -5.3% | -7.3% | . | -4.3%
O=c1cc(-c2ccccc2Cl)oc2ccc([N+](=O)[O-])c(O)c12 | -1.3% | -7.3 | -4.9% | -16.1% | -6.4%[81.1 µM] | -8.6%[75.6 µM] | .
CCC(C)n1c(SCC(=O)Nc2ccc3[nH]c(=O)[nH]c3c2)nc2ccccc2c1=O (configuration not stated) | -11.4% | -50.3* | 1.3% | -24.3% | . | . | -0.5%
Nc1c(C(=O)O)cnc2c(-c3ccc(Cl)cc3)cnn12 | -5.9% | -84.0* | ? | -17.1% | -8.0% | -3.2% | -1.5%
CN(c1nnc(NC(=O)Nc2ccccc2C(F)(F)F)s1)C1CCCCC1 | . | . | . | 4.3% | . | -3.6% | .
CC(=O)Nc1cccc2cc(O)ccc12 | . | -63.4* | -20.8% | -15.6% | . | . | 3.4%
Cc1ccc(-c2ccc(CN3C(C)C(=O)N(Cc4cn(Cc5ccco5)nn4)CCS3(=O)=O)cc2)c(C)c1 (configuration not stated) | . | -53.3* | -7.3% | . | . | . | -2.1%
COC(=O)c1cc(OC)c(OC)cc1NC(=S)Nc1cc(Cl)ccc1OC | 1.8% | 0.6 | -16.0% | -11.3% | -0.3% | -9.4% | .
Cc1ccc(C)c(N=Cc2cc3c(cc2[N+](=O)[O-])OCO3)c1 | 0.4% | -19.4 | -4.3% | 5.4% | 6.6% | ? | .
SMILES | APEX1 inh | PI5P4K alpha inh | WRN helicase inh | FEN1 inhibitor | RECQ1 inh | BLM inh | ADP-Glo interf
CCC1CCCCN1C(=O)Cn1nc([N+](=O)[O-])c(Cl)c1C (configuration not stated) | 7.6% | -50.4* | -3.7% | -1.1% | -8.0% | 4.8% | -1.4%
O=c1cc(CSc2nnc(-c3cccs3)n2Cc2ccccc2)nc2sc3ccccc3n12 | ? | -51.3* | -9.4% | -0.9% | -18.7% | -0.5% | 6.1%
CC(=O)Nc1ccn(C2OC(C(COC(C)=O)NC(=O)C3CCCN3C(=O)OC(C)(C)C)C(OC(C)=O)C2OC(C)=O)c(=O)n1 (configuration not stated) | -5.1% | . | . | -5.1% | -1.9% | -1.2% | .
CC[C@H](C)[C@H](NC(=O)[C@H](CO)NC(=O)[C@H](C)NC(=O)[C@H](C)NC(=O)[C@H](CCC(N)=O)NC(=O)[C@H](CCCCN)NC(=O)[C@H](CCCN=C(N)N)NC(=O)[C@@H](N)CS)C(=O)N[C@@H](CCCCN)C(=O)N[C@H](C(=O)N[C@@H](C)C(=O)N[C@H](C(=O)N[C@@H](CO)C(=O)O)C(C)C)C(C)C | 0.0% | . | . | . | -7.9% | 0.5% | .
N#Cc1c(-c2ccco2)cc(C2CC2)nc1SCC(=O)c1ccccc1 | -5.4% | . | -2.3% | -5.0% | -8.8% | ? | .
Cc1ccc2c(CC(=O)OCC(=O)N(CC(C)C)c3c(N)n(Cc4ccccc4)c(=O)[nH]c3=O)coc2c1 | -28.3% | -58.9* | -35.2% | -2.6% | . | . | -0.9%
O=C(NCCN1CCN(c2ccccc2)CC1)C1CCCN(S(=O)(=O)c2cnc[nH]2)C1 (configuration not stated) | 2.2% | -61.5* | -4.4% | -0.8% | -3.5% | -3.9% | 3.5%
c1ccc2c(c1)OCCOCCOCCOCCO2 | -4.3% | . | . | . | -6.7% | 0.3% | .
CC(=O)N1C(=O)c2cccc3cccc(c23)C(=O)N1C(C)=O | -2.2% | 3.2 | 14.9% | -0.2% | -4.1% | 0.9% | .
CCOC(=O)Cc1cc(=O)n2[nH]c(-c3ccccc3)c(-c3ccccc3)c2n1 | 9.6% | -50.2* | ? | -0.2% | -5.5% | -18.0% | 3.2%
Cc1cc(C)cc(-n2c(SCC(=O)Nc3ccccc3)nc3c(oc4ccccc43)c2=O)c1 | . | . | . | 2.1% | . | -5.2% | .
CC(C)(C)n1ncc2c(=O)n(Cc3cccc(OC(F)F)c3)cnc21 | -7.9% | . | . | -0.6% | . | . | .
O=C(O)c1sccc1NC(=O)c1c(Cl)cccc1Cl | 40.7% | -55.3* | 2.4% | -1.5% | . | -2.4% | 1.6%
COCCn1c(C)cc(C(=O)CSc2nc3nc(C)cc(C)n3n2)c1C | 11.6% | -7.8 | -31.1% | -0.8% | -4.9% | 2.5% | .
COc1cc(C(=O)Nc2scc(-c3ccccc3)c2C(=O)O)cc(OC)c1OC | 1.0% | -70.6* | -3.9% | -14.5% | . | -6.6% | -6.8%

High-throughput results from PubChem.
